In all, about 370,000 compounds went through this assay and about 3,700 (1%) were called active.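 The calls were made as follows: active = activation above the mean over all tested compounds plus 3 SD (cut at about 0.9% in these data); inactive = the rest.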 The entries come from a sample that favours actives as a whole.
Each compound was assayed on Nuclear hormone receptor DAF-12 (Strongyloides stercoralis) (assay: S. stercoralis DAF-12 nuclear receptor activators, primary screen, cell-based, luminescence, HEK293, GRIP1 co-expression, lit1-tk-luc (AID 652126;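 also: 0% = DMSO-only wells and 100% = 3 µM delta7-dafachronic acid wells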)). Conditions: HEK293 ssDAF-12/GRIP1 lit1-tk-luc reporter, at 6.8 µM, stronger effect = higher value, % of 3 µM dafachronic acid response.

Row | Structure (SMILES) | activation
1 | OCCC1CN(Cc2cnc(-c3ccccc3)s2)CCN1CCc1ccccc1 (stereo unspecified) | -1.41% (inactive)
2 | CCN(Cc1ccccc1)C(=O)CSc1nc(C)cc2c1C(=O)OC2 | -0.86% (inactive)
3 | COc1ccc(N(CC(=O)N/N=C/c2cccs2)S(=O)(=O)c2ccc(OC)c(OC)c2)cc1 | -1.66% (inactive)
4 | CCCCCNC(=O)C(c1ccc(OC)cc1)n1c(=O)c(-c2ccccc2)nc2ccccc21 (stereo unspecified) | -0.6% (inactive)
5 | Cc1ccc(OCc2nnc(SC/C=C/c3ccccc3)n2Cc2ccco2)cc1 | -1.7% (inactive)
6 | Cc1cc(S(=O)(=O)N2CCOCC2)ccc1OCC(=O)Nc1cccc(C(F)(F)F)c1 | -1.62% (inactive)
7 | Cc1ccccc1OCc1nnc(SCC(=O)N2c3ccccc3Sc3ccc(Cl)cc32)o1 | -1.28% (inactive)
8 | O=C(/C=C/Nc1ccc(S(=O)(=O)Nc2cnc3ccccc3n2)cc1)c1cccnc1 | -0.79% (inactive)
9 | O=C(O)c1ccc([N+](=O)[O-])cc1Sc1ccsc1 | -1.44% (inactive)
10 | CCOC(=O)[C@]12CCCC=C1N(CCCOC)C(=O)[C@@H]2CC(=O)N1CCOCC1 | -1.03% (inactive)
11 | O=C(CSc1nc2ccccc2n1Cc1ccccc1Cl)N/N=C\c1c[nH]c2ccccc12 | -0.54% (inactive)
12 | CN1C[C@]2(C=C3CCCCC3n3c(=O)n(-c4ccccc4)c(=O)n32)N=C1NC(=O)c1ccccc1 (stereo partly specified) | 0.04% (inactive)
13 | O=C(c1ccccc1)c1ccc(-c2ccccc2C(=O)NC2CCCCN(Cc3ccc(Cl)cc3)C2=O)cc1 (stereo unspecified) | -0.93% (inactive)
14 | CCCC(NC(=O)c1ccco1)c1nc2ccccc2[nH]1 (stereo unspecified) | -0.66% (inactive)
15 | CCCNC(=O)Nc1ccc2c(c1)C(=O)N(C)[C@H]1CC[C@H](CC(=O)NCC3CCCCC3)O[C@@H]1CO2 | -1.84% (inactive)
16 | O=c1c2c(nc3cc(-c4cccc(Cl)c4)[nH]n13)CCCC2 | 1.57% (active)
17 | c1ccc(C2c3[nH]c4ccccc4c3CCN2Cc2cccn2-c2cccnc2)nc1 (stereo unspecified) | -1.17% (inactive)
18 | O=C(N1CCOCC1)N1CC[C@H]2[C@H](CCCN2Cc2ccc(F)cc2)C1 | -1.48% (inactive)
19 | COCc1ccc(C(=O)N2CCc3c([nH]c4ccccc34)C2c2ccccn2)s1 (stereo unspecified) | -2.05% (inactive)
20 | CCOC(=O)c1ccn(S(=O)(=O)c2ccc(C)cc2)c1-c1ccccc1 | -1.27% (inactive)
21 | O=S(=O)(c1ccc2c(c1)OCCCO2)N1CCN(S(=O)(=O)c2c(F)cccc2F)CC1 | -0.38% (inactive)
22 | CC(C)Cc1cc(C(=O)NCCc2ccccc2)no1 | 1.34% (active)
23 | C[C@@H](NC(=O)c1ccccc1OCC(=O)Nc1ccc(I)cc1)C(=O)N(C)Cc1ccccc1 | -1.27% (inactive)

Row | Structure (SMILES) | activation
24 | CN(CCO)S(=O)(=O)c1ccc2c(c1)C(=O)c1cc(S(=O)(=O)N(C)CCO)ccc1-2 | -1.38% (inactive)
25 | CC1=C(N2CCN(c3ncccn3)CC2)CCC1=O | -1.32% (inactive)
26 | O=C(c1ccccc1)c1cc(-c2ccccn2)c(N2CCOCC2)s1 | -1.53% (inactive)
27 | Cc1ccccc1CS(=O)(=O)Cc1ccc(C(=O)Nc2ccc(Cl)cc2)o1 | -2.4% (inactive)
28 | CN(Cc1c(F)cccc1Cl)C(=O)CNC(=O)c1ccc2c(c1)OCO2 | -0.2% (inactive)
29 | NS(=O)(=O)c1ccc2nc(NC(=O)CS(=O)(=O)c3ccc(F)cc3)sc2c1 | 1.3% (active)
30 | CN(C)/C=C1/C(=O)Nc2ccccc21 | 1.06% (active)
31 | CCc1nonc1NC(=O)c1oc2ccc(Cl)cc2c1C | -0.87% (inactive)
32 | CCC(=O)Nc1ccc2nn(-c3ccc(F)cc3)nc2c1 | 1.14% (active)
33 | Nn1c(SCC(=O)Nc2nccs2)nncc1=O | -2.06% (inactive)
34 | Cc1ccc(Cn2cc(CN3[C@@H](C)COc4cc(Br)ccc4S3(=O)=O)nn2)cc1 | -1.02% (inactive)
35 | CC(C)CNS(=O)(=O)CC1NCCc2ccccc21 (stereo unspecified) | -0.28% (inactive)
36 | COc1ccc(C2CC(c3cccs3)=Nc3ccccc3S2)cc1OC (stereo unspecified) | 1.64% (active)
37 | COc1ccc(Cn2cc(CN3[C@@H](CC(C)C)COc4cc(Br)ccc4S3(=O)=O)nn2)cc1 | -0.66% (inactive)
38 | CCCN(c1ccc(C)cc1)c1nc(=O)c2cccnc2s1 | 1.12% (active)
39 | NC(=O)Nc1ccccc1C(=O)NCCc1ccccc1 | 1.06% (active)
40 | O=C(C1CCN(S(=O)(=O)c2cnc[nH]2)CC1)N1CCN(Cc2ccc3c(c2)OCO3)CC1 | 1.02% (active)
41 | CSc1nc2nc3c(c(=O)n2[nH]1)CCC3 | -1.17% (inactive)
42 | COc1ccc(S(=O)(=O)/N=C2\C=C(NS(=O)(=O)c3ccccc3)C(=O)c3ccccc32)cc1 | 1.6% (active)
43 | Cc1nnc(-c2ccc(Oc3ccc(C)c(C)c3)c([N+](=O)[O-])c2)o1 | -0.81% (inactive)
44 | Oc1ccc(/C=C/c2c(F)cccc2F)c2cccnc12 | -1.91% (inactive)
45 | Cc1ccc(NC(=O)C2CCCN2C(=O)OCc2ccccc2)cc1C (stereo unspecified) | -0.56% (inactive)
46 | Cc1nnsc1C(=O)NCc1c(F)cccc1Cl | -0.35% (inactive)

Row | Structure (SMILES) | activation
47 | Brc1ccc(-c2noc(-c3ccccc3)n2)o1 | 1.12% (active)
48 | C=CCN1C(=O)[C@@H](CC(=O)NCCCCc2ccccc2)[C@]2(C(=O)OCC)CCCCC/C=C/12 | -1.06% (inactive)
49 | CN(C)CCNC(=O)Cc1ccc([N+](=O)[O-])cc1 | -0.65% (inactive)
50 | CCOC(=O)[C@]12CCCC3=C1N(CCC3)C(=O)[C@@H](CC(=O)N1CCSCC1)C2 | 0.21% (inactive)
51 | CCCc1nc2c3ccccc3ccn2c1Cc1ccccc1C(F)(F)F | 1.29% (active)
52 | CCOC(=O)C1(Cc2ccccc2)CCN(Cc2cn(C(C)=O)c3ccccc23)CC1 | 0.62% (inactive)
53 | Cc1cccc(NC(=O)c2ccc3ccccc3n2)n1 | 1.11% (active)
54 | COc1ccc(-n2c(SCC(=O)Nc3ccc(C)c(Cl)c3)nc3ccccc3c2=O)cc1 | -2.01% (inactive)
55 | O=S1(=O)c2c(cccc2N2CCSCC2)Oc2ccccc2CN1Cc1cn(Cc2ccc(F)cc2)nn1 | -1.43% (inactive)
56 | O=C(NC(=S)Nc1cccc2c(O)cccc12)c1cccc(Br)c1 | -1.15% (inactive)
57 | Cc1sc2nc(SCC(=O)c3ccc(O)c(O)c3)n(Cc3ccco3)c(=O)c2c1C | -1.42% (inactive)
58 | COc1ccc(C)cc1S(=O)(=O)NCCc1ccccc1 | -0.72% (inactive)
59 | CCOc1ccc2c(c1)C(c1ccc(C)cc1)=NNC(c1ccc(C)cc1)=N2 | -0.66% (inactive)
60 | COc1ccccc1CCNC(=O)C1CCN(c2nc(C)cc(C)n2)CC1 | -1.36% (inactive)
61 | Cc1ccc(SCCSc2ncccn2)cc1 | 0.96% (active)
62 | COC(=O)C[C@@H]1CC[C@@H]2[C@@H](COc3ccc(NC(=O)Nc4ccc(F)c(F)c4)cc3C(=O)N2C)O1 | -1.37% (inactive)
63 | Cc1ccc(NC(=O)CSc2nnc(COc3ccccc3C)o2)cc1 | -1.56% (inactive)
64 | CC(CCN1CCC(C(O)(c2ccccc2)c2ccccc2)CC1)Oc1ccc(Cl)cc1 (stereo unspecified) | -0.71% (inactive)
65 | CN(C(N)=NC(=O)/C=C/c1ccccc1)C(C#Cc1ccccc1)Cc1ccccc1 (stereo unspecified) | -1.31% (inactive)
66 | OC(c1ccccc1)c1nc(-c2cnc3ccccc3c2)cs1 (stereo unspecified) | 1.25% (active)
67 | Cc1csc(SCC(=O)Nc2sccc2C#N)n1 | 0.96% (active)
68 | COc1ccc(C(=O)c2c3ccc([N+](=O)[O-])cc3[n+]([O-])n2CCCN)cc1 | -1.18% (inactive)
69 | COC(=O)[C@]12C[C@H](CC(=O)NCc3cccc4ccccc34)C(=O)N(CCc3ccc(OC)c(OC)c3)C1=C[C@H](C1CCCC1)O[C@@H]2C | -0.95% (inactive)

Row | Structure (SMILES) | activation
70 | Cc1ccc(SCCC(=O)NC(C(C)C)C(C)C)cc1 | -1.68% (inactive)
71 | CN(C)Cc1cn(-c2ccc(-c3noc4c3C(=O)N(CC(=O)N3CCOCC3)CC4)cc2)nn1 | -0.67% (inactive)
72 | CCCCn1nc(C(=O)Nc2cccc(C(=O)NC3CC3)c2)c2ccccc2c1=O | -1.7% (inactive)
73 | C=CCN1C(=O)[C@@H](CC(=O)NCCCOCCCC)[C@]2(C(=O)OCC)CCCCC/C=C/12 | -0.98% (inactive)
74 | COc1ccc(CSc2nnc(SCC(=O)Nc3ccccc3C(F)(F)F)s2)cc1 | -1.22% (inactive)
75 | CCOC(=O)c1c(CC(C)C)csc1/N=C/C1=C(O)CCCC1=O | -1.42% (inactive)
76 | CC(C)N1CCCCC(NC(=O)C(C)(C)C)C1=O (stereo unspecified) | -1.27% (inactive)
77 | CCCCNC(=O)C[C@@H]1C(=O)N(CCc2ccc(Cl)cc2)C2=CCCC[C@]21C(=O)OCC | -2.02% (inactive)
78 | COc1ccc(-c2cc(C(=O)NC(C(=O)O)C(C)C)c(C)o2)cc1OC (stereo unspecified) | -0.63% (inactive)
79 | Cc1nn(-c2ccc([N+](=O)[O-])cc2)c(N)c1-c1ccccc1 | 0.95% (active)
80 | O=C(COc1ccccc1Cl)Nc1ccc(C(=O)c2ccc(C(=O)O)cc2)cc1 | -1.01% (inactive)
81 | COc1ccc([C@H]2OC(=O)C[C@H]2C(=O)N2CCN(c3ccccc3F)CC2)cc1OC | -0.67% (inactive)
82 | COc1ccc(C(C(=O)NCc2ccccc2)n2c(=O)c(-c3ccccc3)nc3ccccc32)cc1 (stereo unspecified) | -0.84% (inactive)
83 | CCOC(=O)CC1(NC(=O)c2cc(COc3cncc(Cl)c3)on2)CCCCC1 | -1.57% (inactive)
84 | Clc1ccc(-c2cc(-c3ccccn3)on2)c(Cl)c1 | 1.28% (active)
85 | Cc1nc2ccc(NC(=O)C3CCCCC3)cc2s1 | -1.51% (inactive)
86 | Cc1ccccc1NC(=O)Cn1nnc(-c2ccccc2F)n1 | -0.75% (inactive)
87 | CN(C)CC(=O)N[C@@H]1C[C@@H]2O[C@H](CO)CC[C@@H]2O[C@@H]1CCc1ccc(C#Cc2ccccc2)cc1 | -1.63% (inactive)
88 | Cn1c(SCC(=O)c2ccccc2)ncc(C(=O)Nc2ccc(F)cc2)c1=O | -0.84% (inactive)
89 | CC(=O)N1CCc2cc(S(=O)(=O)NCCC(=O)N3CCCC3)ccc21 | -0.66% (inactive)
90 | COC(=O)C1CN(CC(C)C)CCS(=O)(=O)N1Cc1ccc(C)cc1 (stereo unspecified) | -0.69% (inactive)
91 | Cc1cc(NC(=O)CSCc2ccccc2C)no1 | -1.6% (inactive)
